Screening data (PubChem BioAssay)
Glioma ERSR ind: qHTS for Inducers of the Endoplasmic Reticulum Stress Response (ERSR) in Human Glioma: qHTS. U87-MG GRP78 promoter luciferase reporter, 16 h. Potency, µM, for inactives: top-dose activation, most hits filed as activators. 420,000 compounds, 0.02% hits. AID 602332, 2012; also: potency is read from the fitted curve at half-maximal effect; series mostly up to about 76 µM; % of control where 0% means no effect; nearly all actives have a fitted effect of over 35% in size
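Stably transfected U87-MG human glioma cells carrying a GRP78-based luminescent sensor were seeded at 1000 cells/well, pin-dosed with compounds and incubated 16 h. Luciferase reagent was then added, and end-point luminescence was read after 10 min at room temperature.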
TrxR1 inh: qHTS Assay for Inhibitors of Mammalian Selenoprotein Thioredoxin Reductase 1 (TrxR1): qHTS; Potency, µM (highest dose often 114 µM), for inactives: at the top dose activity change, negative = inhibition, most hits filed as inhibitors; 390,000 compounds, 1% hits; Thioredoxin reductase 1, cytoplasmic (Rattus norvegicus), O89049; recombinant rTrxR1, NADPH fluorescence consumption, selenite substrate; also: potency is read from the fitted curve at half-maximal effect; % is scaled to controls: 0 for no effect and ±100 for the full control effect; nearly all actives have a fitted effect of over 65% in size
Target sequence (O89049 whole entry, looked up): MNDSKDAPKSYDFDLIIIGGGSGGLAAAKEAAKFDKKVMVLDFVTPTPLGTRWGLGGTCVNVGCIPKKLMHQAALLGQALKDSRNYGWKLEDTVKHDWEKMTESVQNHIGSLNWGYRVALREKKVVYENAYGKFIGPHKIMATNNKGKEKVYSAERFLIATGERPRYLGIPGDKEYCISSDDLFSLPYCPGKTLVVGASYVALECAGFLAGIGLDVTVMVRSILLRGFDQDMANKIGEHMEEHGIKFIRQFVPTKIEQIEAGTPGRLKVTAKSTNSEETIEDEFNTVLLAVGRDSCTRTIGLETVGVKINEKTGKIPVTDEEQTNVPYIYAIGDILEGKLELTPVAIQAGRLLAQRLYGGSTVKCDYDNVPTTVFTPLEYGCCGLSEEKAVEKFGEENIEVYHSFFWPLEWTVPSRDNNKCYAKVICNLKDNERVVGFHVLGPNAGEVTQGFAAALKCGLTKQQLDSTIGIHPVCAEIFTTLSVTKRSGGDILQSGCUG
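Rat TrxR1 (90 nM in the dispensed reagent) was pre-reduced with 400 uM NADPH for 5 min at room temperature, then incubated with compound for 15 min. After 400 uM selenite was added, NADPH fluorescence (Ex 340/Em 450 nm) was followed for 8 min.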
12-LOX inh: Primary qHTS assay for inhibitors of human arachidonate 12S-lipoxygenase (ALOX12): Round 2 | 580,000 compounds, 1.1% hits | Polyunsaturated fatty acid lipoxygenase ALOX12 (Homo sapiens), P18054 | purified 12hLO, xylenol orange hydroperoxide absorbance | AID 1671190, 2021 | Potency, µM (titrated, usually from 108 µM), inactives show at the top dose activity change, negative = inhibition, usual class: inhibitors; also: potency is read from the fitted curve at half-maximal effect; % is scaled to controls: 0 for no effect and ±100 for the full control effect
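Purified human 12hLO at 150 nM in 25 mM Hepes, 0.01% Triton X-100, pH 7.0, preincubated 15 min at room temperature with compound. Reaction started with 40 uM arachidonic acid, 30 min at room temperature. Hydroperoxide measured by Fe-xylenol orange, 573/405 nm absorbance ratio.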
Anesthetic bind: qHTS Assay for Identification of Novel General Anesthetics | Potency, µM (series often up to 77.5 µM), for inactives: at the top dose activity change, negative = displacement, usual class: inhibitors | 350,000 compounds, 0.074% hits | Ferritin light chain (Equus caballus), P02791 | apoferritin/1-aminoanthracene competitive binding, fluorescence; also: potency is read from the fitted curve at half-maximal effect; % is scaled to controls: 0 for no effect and ±100 for the full control effect; nearly all actives have a fitted effect of over 20% in size
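Horse-spleen apoferritin (10 uM) was mixed with 50% saturated 1-aminoanthracene in PBS, exposed to compounds for 10 min at room temperature, and read for fluorescence (ex 380 nm, em 535 nm). Competitive displacement was fitted with a four-parameter Hill equation.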
IDH1 R132H inh: qHTS for Inhibitors of mutant isocitrate dehydrogenase 1 (IDH1): qHTS | Potency, µM (series often up to 76.6 µM), for the others: top-dose activity change, negative = inhibition, most hits filed as inhibitors | Isocitrate dehydrogenase [NADP] cytoplasmic (Homo sapiens), O75874 | AID 602179, 2012 | 390,000 compounds, 0.093% hits | IDH1-R132H enzyme, NADPH consumption, diaphorase/resazurin fluorescence; also: potency is read from the fitted curve at half-maximal effect; % is scaled to controls: 0 for no effect and ±100 for the full control effect; nearly all actives have a fitted effect of over 65% in size
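IDH1-R132H (0.5 ug/mL) preincubated 30 min with compound, then NADPH (0.016 mM) and alpha-KG (2 mM) added; 80 min at RT, pH 7.5. Remaining NADPH coupled via diaphorase/resazurin to fluorescence (540/590 nm); concentration-response curves normalized to no-enzyme control.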
TrxR1 substrate: qHTS Assay for Substrates of Mammalian Selenoprotein Thioredoxin Reductase 1 (TrxR1): qHTS. purified TrxR1 substrate turnover, NADPH consumption readout. 390,000 compounds, 0.01% hits. Potency, µM (titrated, usually from 114 µM), inactives show top-dose activity change, negative = substrate turnover; also: potency is read from the fitted curve at half-maximal effect; % is scaled to controls: 0 for no effect and ±100 for the full control effect; nearly all actives have a fitted effect of over 50% in size
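Rat TrxR1, dispensed at 90 nM, was prereduced with 400 uM NADPH (final) for 5 min at ~22 deg C, then incubated with compound 15 min before 400 uM selenite. A first-read NADPH fluorescence drop versus no-compound background flagged substrates.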
IDH1 autofl: qHTS for Inhibitors of mutant isocitrate dehydrogenase 1 (IDH1): Cherrypicks Autofluorescence Interference; shares compounds with IDH1 R132H inh; Resorufin detection reagent fluorescence interference, cell-free; inhibition of signal, % at 51.2 µM; 750 tested, under 10 active; AID 623980, 2012;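 also: 0% = wells with normal resorufin and full inhibition = wells lacking resorufin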
IDH1 WT: qHTS for Inhibitors of mutant isocitrate dehydrogenase 1 (IDH1): Cherrypicks in WT IDH1. shares compounds with IDH1 R132H inh. WT IDH1 enzyme, NADPH diaphorase/resazurin fluorescence. Potency, µM (highest dose often 115 µM), for the others: at the top dose activity change, negative = inhibition, usual class: inhibitors. 750 compounds, 9% hits. AID 623995, 2012;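 also: potency is read from the fitted curve at half-maximal effect; 0% = full WT IDH1 enzyme control and full inhibition = no enzyme wells; nearly all actives have a fitted effect of over 55% in size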
mIDH1 confirm: qHTS for Inhibitors of mutant isocitrate dehydrogenase 1 (IDH1): Confirmation of Cherrypicks; shares compounds with IDH1 R132H inh; IDH1 R132H enzyme, NADPH diaphorase/resazurin fluorescence; Potency, µM (top dose mostly 76.6 µM), for the others: top-dose activity change, negative = inhibition, actives largely listed as inhibitors; 750 compounds, 83% hits; AID 624002, 2012; also: potency is read from the fitted curve at half-maximal effect; nearly all actives have a fitted effect of over 50% in size
* hit, by the source's call; ? = inconclusive; nt = no result shown; [ ] = remark or other dose. Most compounds without a hit are left out; they make up all but 1.7% or so of the library. Calls follow the shape of the dose curve; as a rule, active = well fitted curve in the direction sought with a large enough effect; inconclusive = small, poorly fitted or top-dose-only effect, or another doubt; inactive = no such curve, though single readings can be large; an effect the other way counts as inactive or inconclusive.

SMILES	Glioma ERSR ind	TrxR1 inh	12-LOX inh	Anesthetic bind	IDH1 R132H inh	TrxR1 substrate	IDH1 autofl	IDH1 WT	mIDH1 confirm
Cc1ccc(C(C(=O)NC2CCCC2)N(C(=O)Cc2cccs2)c2cccc(C)c2C)o1 (centres undefined)	-3%	11%	-1%	-6%	9.3µM*	-11%	2	5%	6.3µM*
Cc1cc(NS(=O)(=O)c2ccc(NS(=O)(=O)c3ccc(CC(C)C)cc3)cc2)nc(C)n1	6%	8%	-8%	-3%	18µM*	10%	0	2%	16µM*
COc1cccc(-c2coc3c(C)c4oc(=O)c(CCC(=O)O)c(C)c4cc23)c1	?	2%	-18%	-14%	26µM*	9%	12	35µM*	25µM*
COC(=O)c1ccccc1NC(=O)Cn1c(=O)cc(-c2ccccc2)c2c(C)nn(C)c21	-3%	10%[57.1 µM]	?	-5%	1%	-2%[57.1 µM]	nt	nt	nt
O=C(NCCN1CCC(n2c(=O)[nH]c3ccccc32)CC1)c1ccccc1	nt	nt	-57%	nt	nt	nt	nt	nt	nt
Cc1ccc(N(C(=O)c2sc(C)nc2C)C(C(=O)NCc2ccco2)c2ccccc2)cc1 (centres undefined)	1%	15%	-7%	8%	?	4%	-8	-1%	35µM*
COc1ccc(NCc2cc3ccc(OC)cc3n(CC(=O)Nc3cc(Cl)ccc3C)c2=O)cc1	-3%	39%	-14%	-4%	-3%	6%	nt	nt	nt
O=C1c2[nH]nc(-c3ccccc3O)c2C(c2cccc(Br)c2)N1Cc1ccncc1 (centres undefined)	-2%	5%	-4%	-11%	?	-4%	-3	-3%	25µM*
COc1ccc(S(=O)(=O)NCC(c2ccco2)S(=O)(=O)c2cccs2)cc1OC (centres undefined)	-1%	?	5%	4%	-3%	-2%[57.1 µM]	nt	nt	nt
COc1ccc(CN(CCC(c2ccc(F)cc2)C2CCOC(C)(C)C2)C(=O)c2ccco2)cc1 (centres undefined)	-11%	-10%[57.1 µM]	?	79%	?	2%[57.1 µM]	-9	9%	?
COc1cccc2cc(-c3nnc(SCC(=O)Nc4ccc5ccccc5c4)n3N)oc12	nt	nt	-18%	nt	nt	nt	nt	nt	nt
NS(=O)(=O)c1ccc(NC(=O)CN2C(=O)CCC2=O)cc1	-3%	23%	-6%	2%	1%	3%	nt	nt	nt
O=C(/C=C/c1ccc(Cl)cc1)c1ccc([N+](=O)[O-])o1	-11%	5µM*	-19%	nt	11µM*	-2%	0	?	8.9µM*
O=C(Cc1n[nH]c(=O)c2ccccc12)OCc1nc(-c2ccc(Cl)cc2)no1	nt	nt	13%	nt	nt	nt	nt	nt	nt
